This is a sample that favours compounds with a hit; in the whole collection about 6.1% have one here.
D3 ag: agonists of human D3 dopamine receptor | max activation, % | 410,000 compounds, 0.58% hits | D3R DiscoveRx beta-arrestin cells, luminescence, 90 min | P35462; in the data active = max activation above about 30%; also: 0% is about no effect
Target sequence (P35462 whole entry, looked up): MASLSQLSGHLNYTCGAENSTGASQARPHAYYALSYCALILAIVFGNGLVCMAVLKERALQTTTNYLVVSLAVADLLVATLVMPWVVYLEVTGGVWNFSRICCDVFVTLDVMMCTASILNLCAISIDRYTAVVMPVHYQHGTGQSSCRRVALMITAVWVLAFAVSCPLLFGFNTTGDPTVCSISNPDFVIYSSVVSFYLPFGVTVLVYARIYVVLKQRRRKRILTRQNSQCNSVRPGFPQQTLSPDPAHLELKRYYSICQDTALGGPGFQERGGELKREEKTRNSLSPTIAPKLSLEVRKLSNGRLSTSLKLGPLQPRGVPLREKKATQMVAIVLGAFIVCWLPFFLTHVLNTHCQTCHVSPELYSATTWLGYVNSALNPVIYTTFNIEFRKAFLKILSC
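Agonist mode: compounds and dopamine controls were applied to plated cells for 90 min at 37 degrees C after an overnight attachment at 1500 cells/well. Luminescent read-out followed 30 - 60 minutes at room temperature with DiscoveRx detection reagent.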
D1 potentiator: human D1 dopamine receptor positive modulation. P21728. HEK293 TREx D1 cells, calcium flux, dopamine EC20 potentiation. potentiation, % at 10 µM. 360,000 compounds, 0.036% hits. AID 504651; in the data active = potentiation above about 30%; also: 0% is about no effect
D1 antag: human D1 dopamine receptor antagonism; P21728; HEK293 TREx D1 cells, calcium flux, dopamine EC80; active compounds read low; activity change, negative = inhibition, % at 10 µM; 360,000 compounds, 3.2% hits; in the data active = activity change below about -30%; also: % is scaled to controls: 0 for no effect and ±100 for the full control effect
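Cells carrying a force-coupled, tetracycline-inducible human D1 receptor report calcium flux. Each well gets a 10 s baseline, compound with 180 s monitoring, then an EC80 dopamine stimulus with a second 180 s kinetic read.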
D3 antag: D3 dopamine receptor (human) antagonism; P35462; D3R cells, DiscoveRx beta-arrestin luminescence, antagonist mode; active compounds read low; max response, negative = inhibition, %; 360,000 compounds, 2.5% hits; AID 652054; in the data active = max response below about -50%; inconclusive = no clear call, values can overlap the other calls; also: % is scaled to controls: 0 for no effect and ±100 for the full control effect
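Cells expressing the human receptor were seeded at 1500 cells/well, incubated overnight at 37 degrees C in 5% CO2, then exposed to library compounds with dopamine controls for 90 minutes at 37 degrees C before luminescent detection.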
ERG Ets-DNA blk: blocks human ERG Ets domain binding to DNA | 370,000 compounds, 0.028% hits | Potency, µM (top dose mostly 76.9 µM), for inactives: at the top dose FP activity, negative = inhibition, hits mostly inhibitors | fluorescence polarization, His-ERG Ets domain / labelled DNA; active = well fitted inhibition curve with a large enough effect in the polarisation, with a control signal flat; inconclusive = small, poorly fitted or top-dose-only effect, or effect the other way, or a change in a side signal; inactive = no such curve, though single readings can be large or run the other way; the % refers to the polarisation;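 also: polarization taken with two DNA probes labelled with fluorescein and Texas red; potency is read from the fitted curve at half-maximal effect; % of control where 0% means no effect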
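His-tagged ERG Ets domain (1 uM in the protein solution; 300mM KCl, 50mM Tris-HCl, 1mM EDTA, 1mM DTT, pH 7.5) received compound, then a probe mix of 5 nM fluorescein-DNA and 100nM Texas-615-DNA. Fluorescence polarization was read for both dyes.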
D1 ag: agonists of human D1 dopamine receptor; activation, % at 2 µM; HEK293 T-REx D1 cells, calcium flux, agonist mode; 360,000 compounds, 1% hits; P21728; in the data active = activation above about 30%; also: 0% is about no effect
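Tetracycline-induced HEK293 TREx D1 cells, force-coupled to calcium signalling, were dye-loaded with a no-wash calcium kit. Compound was pin-added after a 10 s baseline. Fluorescence was read kinetically at 1 cycle/s for 180 s, with calcium rises flagged as agonism.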
* = called active by the depositor; ? = inconclusive; . = not tested or not shown; [ ] = remark or other dose.

SMILES | D3 ag | D1 potentiator | D1 antag | D3 antag | ERG Ets-DNA blk | D1 ag
COc1cccc(CNc2nc3cc(-c4cccc(C(F)(F)F)c4)sc3c(=O)n2C)c1 | 12 | . | . | 10 | . | .
CCOc1ccc(NC(=O)Cn2c(=O)n(CCc3ccccc3)c(=O)c3c4c(sc32)CCCC4)cc1 | 5 | -2 | -36* | . | -1% | -1
CSc1c(C#N)c(N)nc2sc(C(=O)c3ccccc3)c(N)c12 | 10 | 0 | -11 | -5 | 13% | 37*
Nc1nc2ccccc2cc1-c1cccs1 | 4 | -25 | -60* | 4 | -3% | 14
COc1ccc(C(NC(=O)C2CCCCC2)c2c(O)ccc3ccccc23)cc1 (stereo not given) | -3 | -9 | -46* | 9 | 7% | 0
Cc1ccc2c(c1)N(C(=O)CCC(=O)NCCCN1CCOCC1)CC(C)O2 (stereo not given) | 2 | -13 | 1 | -4 | 1% | 1
CCCOc1ccc(C(=O)NNC(=S)NC(=O)c2ccccc2)cc1 | 0 | 22 | -11 | -7 | -11% | 197*
O=C1CSC(c2cccc([N+](=O)[O-])c2)N1CCN1CCCCC1 (stereo not given) | 0 | 1 | -3 | ? | 0% | 0
O=C(CCCC(=O)Nc1cccc(Br)c1)N/N=C/c1cc([N+](=O)[O-])ccc1O | -21 | 2 | -8 | ? | 3% | 4
Cc1ccc(N(C)S(=O)(=O)c2cccc(C(=O)NCC(c3ccco3)N3CCCC3)c2)cc1 (stereo not given) | -21 | 5 | -8 | -69* | -2% | 2
O=C(CCl)NC1CCCc2ccccc21 (stereo not given) | 4 | -1 | -8 | 10 | 1% | 0
CN(C)c1ccc(NC(=O)c2ccc([N+](=O)[O-])cc2Cl)cc1 | -4 | -3 | 11 | 10 | 0% | 3
COc1ccc(/C=C2\SC(=O)N(CCNC(=O)Cn3[nH]c(=O)c4ccccc4c3=O)C2=O)cc1 | 3 | . | . | 8 | 4% | .
O=C(Nc1ccncc1)c1cc(-c2cccc(Br)c2)nc2ccccc12 | 31* | -1 | 4 | 48 | -11% | 1
Nc1nc(-c2cccnc2)nc(N2CCCCC2)n1 | 33* | 1 | 0 | 5 | -10% | 2
Cn1c(-c2ccccc2)cc2onc(-c3ccccc3)c2c1=O | 0 | -6 | 5 | -69* | 9% | 13
CCN(CC)c1ccc(/C=C/C(=O)C2C(=O)C=C(C)OC2=O)cc1 (stereo not given) | -7 | -4 | -79* | -15 | 135% | 246*
COc1ccc2c(Cl)c(-c3nnc(SCC(N)=O)n3C)sc2c1 | -8 | -5 | 5 | 2 | 5% | 1
c1ccc(-c2nc(NCC3CCCO3)c3ccccc3n2)nc1 (stereo not given) | 0 | -6 | 11 | -53* | -2% | 0
CC(C)C(c1nnnn1C1CCCCC1)N1CCOCC1 (stereo not given) | -1 | 3 | 2 | -18 | -1% | 1
Cc1cccc(NC(=O)/C(=C\c2cccs2)NC(=O)c2ccccc2)c1 | 0 | 1 | 15 | -24 | -3% | 8
CCOC(=O)c1c(CSc2ccccc2)n(C)c2cc(Br)c(O)c(CN(C)C)c12 | -13 | -2 | 3 | -16 | -16% | 1
O=C(C/C=N\OCc1c(Cl)cccc1Cl)Oc1ccc(Cl)cc1Cl | -9 | 3 | -12 | -3 | 4% | 6
CCCCNC(=O)NNC(=O)C1CC1(c1ccccc1)c1ccccc1 (stereo not given) | 0 | -4 | 2 | 1 | 4% | 0
CCOC(=O)C(=CNc1ccc(NC2=NCC(C)(C)S2)cc1)C(=O)OCC | 52* | -3 | 6 | 104 | 6% | 10
SMILES | D3 ag | D1 potentiator | D1 antag | D3 antag | ERG Ets-DNA blk | D1 ag
Cc1ccc(NC(=O)COC(=O)c2ccc(NC(=O)CC#N)cc2)cc1S(=O)(=O)N1CCOCC1 | -25 | . | . | -53* | 0% | .
CN(C)C(=S)c1ccccc1 | 2 | -2 | 6 | -6 | -12% | 1
CN(C)S(=O)(=O)c1ccc(NC(=O)c2c(F)cccc2Cl)cc1 | 2 | -2 | -11 | 9 | -1% | 2
COc1ccc(OC)c(NC(=O)NNC(=O)COc2ccc([N+](=O)[O-])cc2)c1 | -17 | -5 | -49* | -16 | 7% | 0
CCCOc1ccccc1C(=O)N1CCCCC1CCN1CCCCC1 (stereo not given) | 49* | 1 | 6 | . | -14% | 4
COc1ccc(C2=NC(C(F)(F)F)(C(F)(F)F)c3c(n(C)c(=O)n(C)c3=O)N2)cc1 | 1 | -1 | -6 | -6 | 1% | 2
CN1CCN(c2ccc(Cl)cc2NC(=O)c2ccc([N+](=O)[O-])cc2)CC1 | -6 | -15 | -85* | -14 | 6% | 6
COc1ccc(C(CCNCc2ccc(N(C)C)cc2)c2ccccc2OC)cc1 (stereo not given) | -30 | -10 | 11 | -55* | 10% | 6
NC(=O)NC(=O)COC(=O)c1cccc(S(=O)(=O)N2CCCCCC2)c1 | 6 | -6 | -44* | -5 | 1% | 1
Cc1cc(C)c(NC(=O)c2cc(S(=O)(=O)N3CCCC3)cn2C)c(C)c1 | 4 | -1 | -5 | . | 1% | -2
Fc1ccc(/C=C\c2nccc3c2[nH]c2ccccc23)cc1 | -3 | -4 | -5 | 17 | 8% | 0
COCCCn1c(C)c(C(C)=O)cc(NC(=O)c2ccccc2)c1=O | 6 | -4 | -16 | 9 | 2% | 1
COc1ccccc1NS(=O)(=O)c1ccc2c(c1)NC(=O)C(C)S2 (stereo not given) | 1 | -4 | 1 | -1 | 3% | 32*
COc1ccc(/C=C/C(=O)NC(=S)NNC(=O)c2cccnc2)cc1OC | 3 | -4 | 7 | -61* | 2% | 0
COc1cccc(NC(=O)/C(C#N)=C/c2ccc(-c3ccc(C)cc3)o2)c1 | -8 | 7 | -11 | . | -13% | 110*
COc1cccc2c1cc1c(=O)n(CC(=O)N3CCN(c4ccc(F)cc4)CC3)nc(C)n12 | 15 | 2 | 5 | . | 0% | 0
C=CCn1c(-c2cccc(Cl)c2)n[nH]c1=S | 5 | 0 | -3 | -57* | 0% | 1
COc1cc(C(=S)N2CCOCC2)cc(Br)c1OS(=O)(=O)c1ccccc1 | 8 | 5 | -24 | 14 | 18% | 1
Cc1c(NC(=O)CSc2nnnn2C)c(=O)n(-c2ccccc2)n1C | 6 | 13 | -35* | 12 | -1% | 2
COc1ccc(-c2nc(SCC(=O)Nc3ccc4c(c3)OCCO4)c(-c3ccc(F)cc3)[nH]2)cc1OC | 7 | -5 | -14 | . | 15% | 2
O=[N+]([O-])c1cc(S(=O)(=O)NC2=NCCCCC2)ccc1NCC1CCCCC1 | -3 | 0 | -33* | 1 | 0% | 6
